Reference: PubChem BioAssay (NCI)
This is part of a sample that, as a whole, favours compounds with a hit. Of some 83,000 tested, about 20% had one in any assay.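 Percent growth is the endpoint: 0 to 100 indicates growth inhibition (40 means 60% inhibition), 0 means no net growth, and negative values indicate cell death.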 Active and inactive are the calls of the source. Rule for the calls: active = growth percent below 10; inactive = the rest.

What was measured:
Assay in all cases: NCI-60 one-dose screen, 48 h (100 = growth as untreated, 0 = no growth, -100 = all killed)
Details in all cases: 10 µM unless noted
HCT-15 colon = tested on: HCT-15 colon
HT29 colon = tested on: HT29 colon
SNB-75 CNS = tested on: SNB-75 CNS
SNB-19 CNS = tested on: SNB-19 CNS
U251 CNS = tested on: U251 CNS
PC-3 prostate = tested on: PC-3 prostate
SK-MEL-5 melanoma = tested on: SK-MEL-5 melanoma
UACC-62 melanoma = tested on: UACC-62 melanoma
LOX IMVI melanoma = tested on: LOX IMVI melanoma
SK-MEL-28 melanoma = tested on: SK-MEL-28 melanoma

Measured: growth

O=C(CSc1nc2ccccc2c(=O)n1-c1ccccc1)Nc1cccc(C(=O)/C=C/c2ccccc2)c1
inactive: HCT-15 colon 76.4% | HT29 colon 96.4% | SNB-75 CNS 75.6% | SNB-19 CNS 85.5% | U251 CNS 71.2% | PC-3 prostate 90.4% | SK-MEL-5 melanoma 99.5% | UACC-62 melanoma 88.7% | LOX IMVI melanoma 86.1% | SK-MEL-28 melanoma 102%

O=C(CN1CCN(c2cc(=O)[nH]c3ccc(F)cc23)CC1)Nc1ccc(Cl)cc1
inactive: HCT-15 colon 79.3% | HT29 colon 100% | SNB-75 CNS 13% | SNB-19 CNS 21.3% | U251 CNS 42.6% | PC-3 prostate 78.6% | SK-MEL-5 melanoma 80.9% | UACC-62 melanoma 47.9% | LOX IMVI melanoma 75.2% | SK-MEL-28 melanoma 82.3%

CCCCc1nc(/C=N/Nc2nc(Nc3ccccc3)nc(Nc3ccc(S(N)(=O)=O)cc3)n2)c(Cl)[nH]1
active: U251 CNS -1.83%
inactive: HCT-15 colon 103% | HT29 colon 102% | SNB-75 CNS 112% | SNB-19 CNS 30.7% | PC-3 prostate 83% | SK-MEL-5 melanoma 75.2% | UACC-62 melanoma 72.8% | LOX IMVI melanoma 41.1% | SK-MEL-28 melanoma 71%

CCOP(=O)(OCC)OC[C@]12CCC(C)(C)C=C1[C@H]1CC[C@@H]3[C@@]4(C)CC[C@H](OP(=O)(OCC)OCC)C(C)(C)[C@@H]4CC[C@@]3(C)[C@]1(C)CC2
active: HCT-15 colon -73.3% | HT29 colon -42.4% | SNB-75 CNS -11.5% | SNB-19 CNS -12.4% | U251 CNS -84.9% | PC-3 prostate 0.0741% | SK-MEL-5 melanoma -93.4% | UACC-62 melanoma -29.4% | LOX IMVI melanoma -90.1% | SK-MEL-28 melanoma -31%

Cn1cc(-c2nc(N)nnc2-c2c[nH]c3ccccc23)c2cc(Br)ccc21
active: HT29 colon 5.93% | SNB-75 CNS 7.38% | PC-3 prostate 6.53%
inactive: HCT-15 colon 24.5% | SNB-19 CNS 27% | U251 CNS 23.1% | SK-MEL-5 melanoma 22.7% | UACC-62 melanoma 21% | LOX IMVI melanoma 24% | SK-MEL-28 melanoma 55.2%

COc1ccc(NC(=O)CSc2nnc(-c3ccc4nc(-c5ccccc5)[nH]c4c3)o2)cc1
inactive: HCT-15 colon 92.2% | HT29 colon 108% | SNB-75 CNS 101% | SNB-19 CNS 102% | U251 CNS 102% | PC-3 prostate 105% | SK-MEL-5 melanoma 85.9% | UACC-62 melanoma 95% | LOX IMVI melanoma 101% | SK-MEL-28 melanoma 99.7%

CC[C@H](CO)Nc1ccc2ncc(C#Cc3cncc(C(=O)Nc4ccc(CN5CCN(C)CC5)c(C(F)(F)F)c4)c3)n2n1
active: HCT-15 colon -38.1% | HT29 colon -35.6% | SNB-75 CNS -91.3% | SNB-19 CNS -22.4% | U251 CNS -85.3% | PC-3 prostate -31.7% | SK-MEL-5 melanoma -95.4% | UACC-62 melanoma -57.7% | LOX IMVI melanoma -98.8% | SK-MEL-28 melanoma -79.9%

CCc1cccc2c3c(sc12)C(c1ccc(OC)cc1)C(C#N)=C(/N=C/c1ccc(Cl)cc1)O3 (stereo not given)
inactive: HCT-15 colon 20.2% | SNB-19 CNS 30.6% | U251 CNS 20.1% | PC-3 prostate 21.1% | UACC-62 melanoma 27.8% | LOX IMVI melanoma 38% | SK-MEL-28 melanoma 59.8%
active: HT29 colon -25.7% | SNB-75 CNS 3.81% | SK-MEL-5 melanoma 4.03%

CC[C@@H](CO)Nc1ccc2ncc(C#Cc3cncc(C(=O)Nc4ccc(CN5CCN(C)CC5)c(C(F)(F)F)c4)c3)n2n1
active: HCT-15 colon -33.4% | HT29 colon -51% | SNB-75 CNS -83.5% | SNB-19 CNS -20% | U251 CNS -87.8% | PC-3 prostate -21.1% | SK-MEL-5 melanoma -96.4% | UACC-62 melanoma -34.5% | LOX IMVI melanoma -95.3% | SK-MEL-28 melanoma -43.4%

Cc1cc(C(NC(=O)CCCCCNc2cccc3c2C(=O)N(C2CCC(=O)NC2=O)C3=O)c2ccc3c(c2)OC(F)(F)O3)c(O)c2ncccc12 (stereo not given)
inactive: HCT-15 colon 72.2% | HT29 colon 71.8% | SNB-75 CNS 50.8% | SNB-19 CNS 51.6% | U251 CNS 33.6% | PC-3 prostate 32.3% | SK-MEL-5 melanoma 37% | UACC-62 melanoma 63.3% | LOX IMVI melanoma 57.9% | SK-MEL-28 melanoma 81%

FC(F)(F)c1cc(Nc2cccc(Oc3ccc(NC4=NCCN4)nc3)c2)ccc1Cl
inactive: SNB-75 CNS 10.7% | SK-MEL-28 melanoma 29.4%
active: HCT-15 colon -71.4% | HT29 colon 4.39% | SNB-19 CNS 9.09% | U251 CNS -7.18% | PC-3 prostate -36.5% | SK-MEL-5 melanoma 4.94% | UACC-62 melanoma -45.5% | LOX IMVI melanoma -94.8%

CCCCCc1ccc(S(=O)(=O)Nc2cccc(-c3csc(NC(=O)CCCCCN4CCN(C)CC4)n3)c2)cc1
inactive: SNB-75 CNS 85.9% | SNB-19 CNS 72.3% | U251 CNS 26.2% | PC-3 prostate 50.3% | UACC-62 melanoma 63.2%
active: HCT-15 colon -7.05% | HT29 colon 7.36% | SK-MEL-5 melanoma -66.8% | LOX IMVI melanoma -83.8% | SK-MEL-28 melanoma -18.9%

O=C1CCCc2nc(Nc3ccc(S(=O)(=O)Nc4ccc([N+](=O)[O-])cc4)cc3)ncc21
inactive: HCT-15 colon 103% | HT29 colon 118% | SNB-75 CNS 92.6% | SNB-19 CNS 96.2% | U251 CNS 103% | PC-3 prostate 105% | SK-MEL-5 melanoma 104% | UACC-62 melanoma 90.3% | LOX IMVI melanoma 97.1% | SK-MEL-28 melanoma 106%

CC(=O)c1cc(C(=O)c2ccc(Br)cc2)n2cc(C)cc(C)c12
inactive: HCT-15 colon 74.6% | HT29 colon 94.9% | SNB-75 CNS 89.8% | SNB-19 CNS 90.5% | U251 CNS 101% | PC-3 prostate 87.1% | SK-MEL-5 melanoma 66.3% | UACC-62 melanoma 82.6% | LOX IMVI melanoma 86.3% | SK-MEL-28 melanoma 92.4%

COc1c(N2CC3CCCNC3C2)c(F)cc2c(=O)c(C(=O)N/N=C/c3c[nH]c4ccccc34)cn(C3CC3)c12 (stereo not given)
inactive: HCT-15 colon 57.4% | HT29 colon 50.5% | SNB-75 CNS 99.5% | SNB-19 CNS 103% | U251 CNS 99.2% | PC-3 prostate 76.9% | SK-MEL-5 melanoma 95.3% | UACC-62 melanoma 103% | LOX IMVI melanoma 90.2% | SK-MEL-28 melanoma 104%

COc1cc(-c2nn(C(C)(C)C)cc2-c2ccnc(NCCCNS(=O)(=O)c3ccccc3)n2)ccc1Cl
inactive: HCT-15 colon 60.1% | HT29 colon 70.3% | SNB-75 CNS 49.1% | SNB-19 CNS 97.2% | U251 CNS 91.7% | PC-3 prostate 54.8% | SK-MEL-5 melanoma 72.7% | UACC-62 melanoma 78.4% | LOX IMVI melanoma 62.7% | SK-MEL-28 melanoma 93%

CN1CCN(c2ccc(/C=N/n3cnc4oc(-c5ccccc5)cc4c3=N)cc2)CC1
inactive: HCT-15 colon 83.9% | HT29 colon 66.2% | SNB-75 CNS 55.3% | SNB-19 CNS 101% | U251 CNS 100% | PC-3 prostate 63.2% | SK-MEL-5 melanoma 88.6% | UACC-62 melanoma 93% | LOX IMVI melanoma 61.3% | SK-MEL-28 melanoma 77.8%

COc1ccc(/C(N)=N/C(N)=N/c2nc3ccccc3s2)cc1
inactive: HCT-15 colon 62.6% | HT29 colon 104% | SNB-75 CNS 23.5% | SNB-19 CNS 86.2% | U251 CNS 68% | PC-3 prostate 62% | SK-MEL-5 melanoma 72% | UACC-62 melanoma 59.6% | LOX IMVI melanoma 22.8% | SK-MEL-28 melanoma 79.6%

COc1cc(-c2ccc3ncnc(NCc4ccccc4)c3c2)cnc1OC
active: SNB-75 CNS -17.8%
inactive: HCT-15 colon 68.2% | HT29 colon 64.5% | SNB-19 CNS 74.4% | U251 CNS 81.7% | PC-3 prostate 31.7% | SK-MEL-5 melanoma 70.8% | UACC-62 melanoma 47.1% | LOX IMVI melanoma 41.2% | SK-MEL-28 melanoma 63.2%

CS(=O)(=O)Nc1cc(-c2ccc3ncc(C#N)c(NCc4ccccc4O)c3c2)cnc1Cl
active: HCT-15 colon 8.71% | PC-3 prostate 9.68% | SK-MEL-5 melanoma -90.3% | UACC-62 melanoma -25.3% | LOX IMVI melanoma -34.5% | SK-MEL-28 melanoma 5.12%
inactive: HT29 colon 15.5% | SNB-75 CNS 32.3% | SNB-19 CNS 11.9% | U251 CNS 13.6%

Oc1cccc2ccc(-c3nnc(SCc4ccc(O)c5ncccc45)n3-c3ccccc3)nc12
inactive: HCT-15 colon 16.5% | HT29 colon 81.3% | PC-3 prostate 12.4% | SK-MEL-28 melanoma 22%
active: SNB-75 CNS 9.14% | SNB-19 CNS 9.4% | U251 CNS 8.21% | SK-MEL-5 melanoma -31.1% | UACC-62 melanoma -4.13% | LOX IMVI melanoma 5.48%

Fc1ccc(-c2cc3nc(C(Cl)Cl)nc(-c4ccc(F)cc4)n3n2)cc1
active: HCT-15 colon 8.52% | HT29 colon -6.96% | SNB-75 CNS -11.6% | SNB-19 CNS 1.89% | U251 CNS -39.8% | SK-MEL-28 melanoma -5.14%
inactive: PC-3 prostate 16.8% | SK-MEL-5 melanoma 76.5% | UACC-62 melanoma 44% | LOX IMVI melanoma 55.7%

Cc1ccc(CSc2nc(-c3ccc(Cl)cc3)c(C#N)c(N3CCOCC3)n2)cc1
inactive: HCT-15 colon 95.9% | HT29 colon 91.2% | SNB-75 CNS 108% | SNB-19 CNS 95.4% | U251 CNS 96.7% | PC-3 prostate 80.3% | SK-MEL-5 melanoma 96.5% | UACC-62 melanoma 73.1% | LOX IMVI melanoma 96.6% | SK-MEL-28 melanoma 93.8%

Nc1nc(-c2cccc([N+](=O)[O-])c2)c(N=Nc2ccccc2)s1
inactive: HCT-15 colon 38.3% | HT29 colon 61.3% | SNB-75 CNS 63.2% | SNB-19 CNS 81.2% | U251 CNS 54.3% | PC-3 prostate 51.2% | SK-MEL-5 melanoma 42.5% | UACC-62 melanoma 64% | LOX IMVI melanoma 53.5% | SK-MEL-28 melanoma 65%

CCCn1cnc2c(c1=N)C(c1ccc(Cl)cc1)c1sc3c(C)cccc3c1O2 (stereo not given)
inactive: HCT-15 colon 13% | SNB-75 CNS 26.7% | SNB-19 CNS 26.5% | U251 CNS 19.4% | SK-MEL-5 melanoma 28.7% | LOX IMVI melanoma 19.6% | SK-MEL-28 melanoma 60.9%
active: HT29 colon 5.11% | PC-3 prostate 6.9% | UACC-62 melanoma 5.02%

CCCCCc1ccc(S(=O)(=O)Nc2cccc(-c3csc(NC(=O)CN4CCN(C)CC4)n3)c2)cc1
active: LOX IMVI melanoma -58%
inactive: HCT-15 colon 11.7% | HT29 colon 25.5% | SNB-75 CNS 89.5% | SNB-19 CNS 85% | U251 CNS 49.7% | PC-3 prostate 67.1% | SK-MEL-5 melanoma 50.8% | UACC-62 melanoma 92.2% | SK-MEL-28 melanoma 89.4%
